Laboratory results from PubChem BioAssay (NCI).
The panel holds about 79,000 compounds, 15% with a hit somewhere; the sample as a whole holds those more often. A number with no mark means an inactive call. The source made the active and inactive calls. Rule as the data show it: active = growth inhibition above about 70%; inactive = the rest.

experiment: NCI Yeast Anticancer Drug Screen. Data for the cln2 rad14 strain (AID 165);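 also: 0% = growth equal to vehicle treated cultures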; conditions: S. cerevisiae cln2 rad14 strain, at 50.0 µM, hits give high values
In short: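 Strain: cln2 rad14 yeast, altered in cell cycle control and DNA damage repair. Read-out: growth inhibition vs vehicle.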

Row | SMILES | growth inhibition
1 | COC1=CC(O)(CC(N)=O)c2ccccc2C1=O (stereo not given) | -11.4%
2 | [N-]=[N+]=NC(=O)C1C(c2ccccc2)=C1c1ccccc1 | 23.7%
3 | O=[N+]([O-])c1cc(Cl)ccc1NC(Nc1ccc(Cl)cc1[N+](=O)[O-])C(Cl)(Cl)Cl | -31.9%
4 | Nc1nc2sc3ccccc3c(=O)n2n1 | 19.1%
5 | CCOC(=O)c1ccc(NC(=O)Nc2cc(Cl)ncn2)cc1 | -22.9%
6 | Cc1ccc(S(=O)(=O)NC2C(=O)c3ccccc3C(=O)C2n2ccnc2)cc1 (stereo not given) | 2.75%
7 | N=c1c2ccccc2nc2oc3ccc(Cl)cc3n12 | -0.45%
8 | Cc1c(-c2ccc(N)cc2)c(=O)oc2cc(O)ccc12 | 33%
9 | CCCc1ccccc1[N+](=O)[O-] | -4.35%
10 | Cc1cc2c(c(C(=O)NCC(=O)O)c1)Oc1c(cc(C)cc1C(=O)NCC(=O)O)S2 | 14.8%
11 | O=C1NC(=O)[C@H]2C[C@H]3C(=O)NC(=O)[C@H]3[C@@H]12 | -11.3%
12 | OCC(O)COCCCCCCCCCCCCCC1C=CCC1 (stereo not given) | -4.3%
13 | CCCCN1CCSC1=S | 98% (active)
14 | N=C(/C(=C/c1cccc2ccccc12)c1ccccc1)c1ccccc1 | -7.6%
15 | COc1ccc2occc2c1 | 2.7%
16 | C=CCN1/C(=C(\C#N)c2nc3ccccc3[nH]2)Sc2c1nc[nH]c2=O | -32%
17 | Cc1ccc2c(ccc3nnc(C)n32)c1 | -2.95%
18 | C=CCN1C(=O)/C(=C/c2ccc(OCC(=O)O)cc2)SC1=S | -46.6%
19 | COc1c2c(cc3c1C1(O)Cc4ccc5c(c4C[N+]1(C)CC3)OCO5)OCO2 (stereo not given) | -1.15%
20 | C=C1C(=O)OC2/C=C(\C)CC(O)/C=C(/C)CC(OC(=O)C(O)(CO)C(C)S)C12 (stereo not given) | 3%

Row | SMILES | growth inhibition
21 | CNC(=O)c1ccccc1C | -33.3%
22 | N#CCCCCCCO | 15.4%
23 | O=C(Nc1nccs1)Nc1cc(F)ccc1F | -13.2%
24 | N#CC(c1ccc(Cl)cc1)c1cccc(C(C#N)c2ccc(Cl)cc2)n1 (stereo not given) | 32.1%
25 | O=C1NC(=O)C2(CCC(O)C2)c2cc[n+]([O-])cc21 (stereo not given) | 8.25%
26 | Cn1c(=O)c2c(nc(NCCOC(=S)S)n2C)n(C)c1=O | 32.5%
27 | CCCC=Nc1ccccc1 | -19.9%
28 | COC(=O)c1c(C)cc(OC)c(C/C=C(\C)CCCc2coc(C=C(C)C)c2)c1OC | 11.9%
29 | BrC1=C(c2ccccc2)SC(Br)=C(c2ccccc2)S1 | 21.7%
30 | Cc1ccc(NC(=O)/C=C2\CONC(c3ccccc3)=N2)cc1 | -15.2%
31 | CCOC(=O)NN(C(=O)OCC)C(C(C)=O)c1ccccc1 (stereo not given) | -9.35%
32 | O=c1[nH]c(=O)c2ncn(C3OC(CO)C(O)C3O)c2[nH]1.O=c1[nH]c(=O)c2ncn(C3OC(CO)C(O)C3O)c2[nH]1.[NH2-].[NH2-].[Pt+2] (stereo not given) | 3.55%
33 | c1ccc(N=c2snc3scc(-c4ccccc4)n23)cc1 | 17.6%
34 | COc1ccc([N+](=O)[O-])c2ncncc12 | 6.6%
35 | O=[N+]([O-])c1cccc([I+]c2cccc([N+](=O)[O-])c2)c1 | 96.5% (active)
36 | O=C(Cc1cccc(CC(=O)c2ccccc2)n1)c1ccccc1 | -52.2%
37 | c1ccc2c(c1)NC1(CCCCC1)S2 | 11.6%
38 | O=C1OC(c2ccc(O)c(-c3ccccc3)c2)(c2ccc(O)c(-c3ccccc3)c2)c2c(Cl)c(Cl)c(Cl)c(Cl)c21 | -18.6%
39 | CC(=O)Oc1c(C)n(C(C)=O)c2cc(Cl)ccc12 | -45%
40 | CCN(CC)c1ccc2cc(-c3nc4ccccc4n3C)c(=O)oc2c1 | 6.55%
